PubChem BioAssay AID686979 (National Center for Advancing Translational Sciences (NCATS), 2013)
“And” between values parts separate entries of the source, which are not always exact repeats. Equal values may be shown once. Screen size: about 420,000 compounds; about 50,000 (12%) were called active. About 26% were inconclusive and are not listed. Shown is part of a subset that was picked to be rich in actives. Entries that show only a call come without a potency. Unmarked numbers belong to inactive results. Calls follow the shape of the dose curve; as a rule, active = well fitted inhibition curve with a large enough effect; inconclusive = small, poorly fitted or top-dose-only effect; inactive = flat fitted curve, though single readings scatter.

test: qHTS for Inhibitors of human tyrosyl-DNA phosphodiesterase 1 (TDP1): qHTS in cells in presence of CPT; settings: chicken DT40 Tdp1-/-;hTDP1 cells + 20 nM CPT, ATP luminescence, 48 h; series mostly up to 46.2 µM; also: nearly all actives have a fitted effect of over 55% in size
How it was run: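 Chicken DT40 Tdp1-/- cells complemented with human TDP1, 400 cells/well, exposed to compounds plus 20 nM camptothecin for at least 48 h at 37 C; viability read as ATP content by CellTiter-Glo luminescence.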
Potency is read from the fitted curve at half-maximal effect.

Compound	Potency	activity change, negative = growth inhibition
CCCCn1c(N)c(N(Cc2ccccc2OC)C(=O)COc2cc(C)ccc2Cl)c(=O)[nH]c1=O	inactive	–
COc1ccc2c(c1)CCc1cnc(-n3ncc(C(=O)NCc4cccnc4)c3C3CC3)nc1-2	–	-5.66% [at 9.04 µM]
CC(=O)c1c(C)n(-c2ccc(N(C)C)cc2)c2ccc(OCC(N)=O)cc12	18.4 µM (active)	–
CN(C)C(=O)Cn1c(=O)n(S(=O)(=O)c2ccccc2)c2ccccc21	inactive	–
CC1(C)c2[nH]c3ccccc3c2C[C@H]2C(=O)N(N)CC(=O)N21	inactive	–
CC(C)c1cccc(C(C)C)c1Nc1cn[nH]c1	14.6 µM (active)	–
CNC(=O)C[C@H]1C(=O)N(Cc2ccccc2)C[C@@H]1CSC	inactive	–
O=C(NC1CCCCC1)n1c(=O)oc2cc(S(=O)(=O)N3CCCCC3)ccc21	inactive	–
CCn1c(CC(=O)Nc2ccccc2C)nnc1SCC(=O)NC1=NCCS1	inactive	–
Cc1ccc(/C=C/C(=O)OCC(=O)NCc2ccc(Cl)cc2)o1	inactive	–
Cc1cc(C)cc(NC(=O)Cn2nc(N3CCN(c4ccccc4)CC3)ccc2=O)c1	inactive	–
CC(C)(C)C(=O)/C(C#N)=C/c1ccc(O)cc1	inactive	–
CN(C)C(CNC(=O)c1ccc(S(=O)(=O)NCc2ccco2)cc1)c1ccccc1 (centres undefined)	inactive	–
Cc1c(CCC(=O)O)c(=O)oc2c(C)c(OCc3ccccc3Cl)ccc12	inactive	–
Cc1nc2ccccc2n1CC(=O)N/N=C/c1cccnc1	inactive	–
CCCC/C=C/c1cccc2nncn12	inactive	–
O=C(CN1C(=O)NC2(CCCC2)C1=O)Nc1ccc(F)c(F)c1F	inactive	–
COc1ccc(Br)cc1S(=O)(=O)N1CCN=C1C	inactive	–
Nc1ncnc2c1ncn2[C@@H]1O[C@H](C(=O)N2CCCN(Cc3ccccc3F)CC2)[C@@H](O)[C@H]1O	inactive	–
CC(CNC(=O)c1nnc(Cc2cccc(F)c2)o1)c1ccccc1 (centres undefined)	inactive	–
O=C(CCn1c(=O)[nH]c2ccccc2c1=O)NCCCN1CCN(c2cccc(Cl)c2)CC1	20.6 µM (active)	–
CCC1NC(=O)c2cccnc2-n2c1nc1ccc(C)cc1c2=O (centres undefined)	inactive	–
O=C(Cc1ccc(Cl)cc1)Nc1ccc2nn(-c3ccc(Cl)cc3)nc2c1	inactive	–
Cc1ccc(S(=O)(=O)NC(=O)c2cccc(C)c2)cc1	inactive	–
C=CCn1c(CNS(=O)(=O)c2ccc(Br)cc2)nnc1SC	inactive	–
COc1ccc(/C=C/C(=O)NC(=S)NN2CCCCC2c2cccnc2)cc1 (centres undefined)	inactive	–

Compound	Potency	activity change, negative = growth inhibition
CCc1ccc(CNC(=O)C2CCN(c3nnc(C)c4c(C)n(-c5ccc(C)cc5)nc34)CC2)cc1	5.17 µM (active) and 16.4 µM (active)	–
CN(c1ccccc1)S(=O)(=O)c1cccc(C(=O)NNC(=O)c2ccncc2)c1	inactive	–
CCOC(=O)c1cnc2c(c(C)nn2CC)c1Cl	inactive	–
O=C1C[C@@H]2c3c(cccc3CN1Cc1ccccc1)C[C@@H](O)[C@H]2O	inactive	–
Cc1cc2oc(=O)cc(CN(C)Cc3ccccc3)c2cc1Cl	inactive	–
O=C(CCNC(=O)c1ccc(Br)cc1)NCC(c1ccco1)N1CCCCC1 (centres undefined)	inactive	–
O=C(CSc1ncnc2scc(-c3ccccc3)c12)NCc1ccc2c(c1)OCO2	inactive	–
Nc1cccc(CCc2nc3ccccc3[nH]2)c1	inactive	–
COc1ccc(OC)c(Cc2cnc3nc(N)nc(N)c3c2C)c1	0.259 µM (active)	–
Cc1cc(=O)oc2cc(OCC(=O)Nc3nnc(C4CC4)s3)ccc12	inactive	–
CCN(CCCNC(=O)CSc1cc(=O)n(C)c2cc(Cl)ccc12)Cc1ccccc1	inactive	–
O=C(NCCN1CCOCC1)c1cnn(-c2nccc(-c3cccs3)n2)c1C1CC1	inactive	–
CC(C)(C)c1ccc(S(=O)(=O)NC(=O)C2(C)CCN2C(=O)CC2CC2)cc1 (centres undefined)	inactive	–
Cc1cc(-c2ccc(S(=O)(=O)N3CCN(c4cccc(C(F)(F)F)c4)CC3)s2)on1	inactive	–
COc1ccccc1-c1cc(C(F)(F)F)nc(S(=O)(=O)CCCC(=O)Nc2ccc(F)cc2F)n1	5.17 µM (active)	–
Cc1nn(Cc2ccccc2)c(C)c1C(=O)NCCCN1CCCC1=O	inactive	–
CCc1nc2ccc(C(=O)N3CCC(O)(Cc4ccccc4)CC3)cn2c1N(C)C(=O)Cc1ccccc1	inactive	–
Cc1ccc(CNC(=O)CCc2c(C)nc3c(c(C)nn3-c3ccccc3)c2C)cc1	inactive	–
Cc1ccc2c(c1)N(CC(=O)NCCCN1CCCCC1)C(=O)c1cccnc1O2	inactive	–
COc1ccccc1CNS(=O)(=O)c1cc2c3c(c1)CCC(=O)N3CCC2	inactive	–
CC(=O)c1c(C)[nH]c(C(=O)OCC(=O)Nc2c(C)n(C)n(-c3ccccc3)c2=O)c1C	inactive	–
NC(=O)COc1ccc(C23CC4CC(CC(C4)C2)C3)cc1	inactive	–
O=C(COc1ccccc1)N1CCc2ccccc2C1	inactive	–
O=C(NC1CCCC1)C(=O)c1c[nH]c2ccccc12	inactive	–
Cc1cccc(-n2c(Cc3cc(=O)[nH]c(=O)[nH]3)nnc2SCC(=O)Nc2cccc(C(F)(F)F)c2)c1	inactive	–
COC(=O)c1sc(SC)c(S(=O)(=O)C(C)C)c1N/N=C(\C#N)S(=O)(=O)c1ccccn1	inactive	–

Compound	Potency	activity change, negative = growth inhibition
COc1ccc(N(CC(=O)N2CCOCC2)S(=O)(=O)c2ccccc2)cc1Cl	inactive	–
CCCCC(NC(=O)c1cccc(Br)c1)C(=O)O (centres undefined)	inactive	–
CC(C)Cn1c(=O)c2ccccc2n2c(CCC(=O)NCc3ccccn3)nnc12	inactive	–
O=C(NCCN1CCCC(O)C1)c1cc(COc2c(F)cccc2F)on1 (centres undefined)	inactive	–
COC(=O)C1CCN(C(=O)COC(=O)c2cc(S(=O)(=O)N3CCOCC3)ccc2C)CC1	inactive	–
COc1cccc(NC(=O)Cn2c(=O)cc(C)c3c(C)nn(-c4cccc(F)c4)c32)c1	inactive	–
Cc1cc(C)cc(NC(=O)CN2C(=O)c3ccccc3C2=O)c1	inactive	–
Cc1nc2ccc(N)nc2nc1C	inactive	–
CCN1CCN(C(=O)C2CCCN(S(=O)(=O)c3ccc(OC)c(OC)c3)C2)CC1 (centres undefined)	inactive	–
COc1cc(C(=O)N2CCN(C(=O)COc3cccc(C)c3)CC2)cc(OC)c1OC	inactive	–
CCc1ccc(N2CC(C(=O)N3CCCCCC3)CC2=O)cc1 (centres undefined)	inactive	–
CC(C)(C)OC(=O)N(Cc1ccco1)S(=O)(=O)c1ccccc1Br	inactive	–
COc1ccc2sc(-c3ccc(N(C)C)cc3)c(-c3ccc4cc[nH]c4c3)c2c1	inactive	–
CC(C)OC(=O)CN1C(=O)c2ccccc2C1=O	inactive	–
O=C(NCCSc1ncc(-c2ccccc2)[nH]1)c1ccco1	inactive	–
Cc1cc(C)c(C#N)c(SCC(=O)N(CC(C)C)C2CCS(=O)(=O)C2)n1 (centres undefined)	inactive	–
CCOC(=O)Cc1csc(NC(=O)COc2ccc3c(C)cc(=O)oc3c2)n1	inactive	–
COc1ccc(NC(=O)C2=CC(c3ccc(OC)c(OC)c3)=NS(=O)(=O)N2C)cc1	23.1 µM (active)	–
Cc1nc2nc[nH]n2c(=O)c1NC(=O)c1cccc(OCC(C)C)c1	inactive	–
COCCCNC(=O)CN1C(=O)CSc2ccc(S(=O)(=O)N3CCOCC3)cc21	inactive	–
CCOC(=O)c1cnc(SC)nc1Sc1ccc(Cl)cc1Cl	inactive	–
CCn1cc(C(=O)N2CC(C)CC(C)C2)c(=O)c2cc(S(=O)(=O)N3CCCC3)ccc21 (centres undefined)	inactive	–
O=C1OCC2=C1C(c1ccc(Cl)cc1)c1cc3c(cc1O2)OCO3 (centres undefined)	29.1 µM (active)	–
Cc1ccc(Nc2c3c(nc4ccccc24)CCC3)cc1	11.6 µM (active)	–
O=C(NC1CCCC1)C1CCN(C(=O)Nc2cccc(Cl)c2)CC1	inactive	–
C=CCNC(=S)NNc1ncnc2sc3c(c12)CC(C)(C)OC3	4.61 µM (active)	–

Compound	Potency	activity change, negative = growth inhibition
Cc1cccc(NC(=O)CCN2CC(C)CC(C)C2)c1 (centres undefined)	inactive	–
COC(C(=O)NCc1ccccc1C)c1ccccc1 (centres undefined)	inactive	–
COC(=O)c1cccc(-n2[nH]nnc2=S)c1	inactive	–
Cc1cc(Nc2cccc(C(F)(F)F)c2)nc2ccc(NC(=O)c3ccc(=O)[nH]c3)cc12	16.4 µM (active)	–
O=C(Nc1nnc(-c2ccc(Cl)cc2)o1)c1ccccc1Br	23.1 µM (active)	–
Cc1cccc(C)c1NC(=O)C1CCCN1C(=O)OC(C)(C)C (centres undefined)	11.6 µM (active)	–
COC(=O)Cn1cc(C(=O)c2cccs2)c2ccccc21	inactive	–
CC1(C)C2CCC13CS(=O)(=O)NC3C2 (centres undefined)	inactive	–
O=C(O)c1cc2c(cc1NC(=O)c1c(F)cccc1Cl)OCCCO2	inactive	–
S=C(Nc1ccc(Br)cc1)NC1CCN(Cc2ccccc2)CC1	16.4 µM (active)	–
O=c1c2cc(-c3ccccc3)sc2nc2n1N=C(c1cccs1)CS2	16.4 µM (active)	–
CC(C)[C@H](NC(=O)c1ccccc1F)C(=O)Nc1cccc(S(=O)(=O)N2CCOCC2)c1	inactive	–
CC(=O)N/N=C/c1cc2c(cc1[N+](=O)[O-])OCO2	inactive	–
CC1CCN(C(=O)c2ccccc2NC(=O)Cc2ccccc2)CC1	inactive	–
CCCc1cc(=O)n2[nH]c(NCc3ccc(CC)cc3)nc2n1	inactive	–
CCOc1ccc(CCNC(=O)c2c(C)oc3ncn(C)c(=O)c23)cc1	inactive	–
Cc1ccc(Cl)c(OCC(=O)N2CCc3ccccc3C2)c1	inactive	–
CCCCNC(=O)CSc1nc2n[nH]c(C)c2c(=N)n1-c1cccc(Cl)c1C	16.4 µM (active) and 11.6 µM (active)	–
COc1ccccc1C(=O)Nc1c(C(=O)Nc2ccc(C)cc2)oc2ccccc12	20.6 µM (active)	–
O=C(c1ccc(F)cc1)c1cn(Cc2ccc(F)cc2)c2cc3c(cc2c1=O)OCCO3	inactive	–
CC1CCN(CCCNC(=O)CN2C(=O)CSc3ccc(S(=O)(=O)N4CCCCC4)cc32)CC1	inactive	–
O=C(Nc1c(Br)cc2c(c1Br)Cc1ccccc1-2)C(F)(F)F	inactive	–
Cc1ccc(C(=O)Nc2c(-c3ccccc3)[nH][nH]c2=O)cc1	inactive	–
Cc1cccc(C)c1NC(=O)NC1=CCCN1C	inactive	–
CCOC(=O)C1CCN(c2ncnc3c2c(-c2ccccc2)cn3-c2ccc(C)cc2)CC1	20.6 µM (active)	–
CC(C)(O)C(=O)NN(C(=O)c1ccccc1)c1cccc(Br)c1	inactive	–
